# Compounds without any hit were thinned out: in the full panel of roughly 83,000, 20% have a hit.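 Growth was measured after 48 h exposure to one concentration of compound in 96-well plates. Values under 10 count as active.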 Values without a mark were called inactive. Active and inactive are the calls of the source.
# System: HL-60(TB) leukemia
# Test: NCI-60 one-dose screen, 48 h (100 = growth as untreated, 0 = no growth, -100 = all killed)
# Details: 10 µM unless noted
row,Compound,growth
1,COc1ccc(-c2c(N)n[nH]c2-c2cc3c(c(OC)c2OC)OCO3)cc1,63.1%
2,O=C1C(c2c[nH]c3ccccc23)=C(c2coc3cc(Br)ccc23)C(=O)N1O,103%
3,CC(C)OC(=O)c1cc(NC(=S)OC(C)C)ccc1Cl,86.2%
4,CC1Cc2c(Cl)ncnc2N(C)c2ccc(Cl)cc21 (centres undefined),13.3%
5,C=C1CC[C@@H]2[C@](C)(COC(C)=O)[C@H](OC(C)=O)CC[C@@]2(C)[C@@H]1CC(NCc1ccccc1)C1=CCOC1=O (some centres undefined),-9.93% (active)
6,CCOC(=O)c1nc(Nc2cc(C)[nH]n2)c2ccccc2n1,106%
7,CCCN1C(=O)N(CCC)C2C1NC(=S)N2/N=C/C=C/c1ccccc1OC (centres undefined),-42.1% (active)
8,CC12CCC3C4(C)COC(c5ccccc5Cl)OC4CCC3(C)C1CC(C1=CCOC1=O)O2 (centres undefined),26.2%
9,C[C@@H]1CC[C@H]2[C@@H](C)C(O)O[C@@H]3O[C@]4(C)CC[C@@H]1[C@]32OO4 (some centres undefined),-24.4% (active)
10,Oc1ccccc1-c1nc2ccccn2c1NCCN1CCOCC1,102%
11,NCc1cn2cc(Cl)sc2n1,129%
12,O=C(O)c1c[nH]c2ccccc2c1=O,91.2%
13,C=C1C(=O)O[C@H]2[C@H]1CC/C(COC(=O)NCc1c[nH]c3ccc(Cl)cc13)=C\CC[C@@]1(C)O[C@@H]21,-32.9% (active)
14,CNC(=O)c1cncc(Cn2nc(C)c(NC(=O)c3ccc(COc4ccc(C(F)(F)F)cc4C)cc3)c2C)c1,63.6%

# Reference: PubChem BioAssay (NCI)
